NALP3 yeast inh: NALP3 inhibition in yeast; Yeast reconstituted NLRP3/ASC/caspase-1, beta-gal luminescence, 24 h; inhibition, % at 10 µM; actives 0.39% (n = 330,000);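 active = inhibition of 50% or more; inactive = inhibition below 50%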
PfHsp90 yeast 2: growth inhibition of yeast expressing Plasmodium Hsp90; S. cerevisiae expressing PfHsp90, BacTiter-Glo ATP, 48 h; yeast lacking PDR1 and PDR3 efflux regulators; inhibition, % at 9.4 µM; actives 0.32% (n = 310,000);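 active = every replicate shows inhibition above about 80%, whatever the replicate mean, limit read from the data; inconclusive = mean inhibition reaches the set limit but some replicate falls short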
tim23-1 inh: tim23-1 yeast growth inhibition; S. cerevisiae tim23-1 growth, BacTiter-Glo luminescence, 24 h; inhibition, % at 20 µM; actives 1.3% (n = 330,000); AID 463212;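 active = growth inhibition of the mutant yeast at or above 50%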;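 also: temperature-sensitive mutant grown at 25 °C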
SKKanGAS inh: blocks kanamycin growth of S. pyogenes SKKanGAS strain; BacTiter-Glo, 6 h; AID 1662; inhibition, % at 7.5 µM; actives 1.3% (n = 300,000);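 active = mean replicate score, as percent of positive control median, at least 50; inconclusive = mean below 50 but one replicate at or above 50; inactive = mean and every replicate below 50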;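 also: strain carries kanamycin resistance gene driven by streptokinase promoter and grows in 40 µg/ml kanamycin; loss of luminescence reflects streptokinase promoter inhibition or plain growth inhibition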
tim10-1 inh: growth inhibitors of tim10-1 mutant yeast; actives 2.2% (n = 330,000); AID 463190; inhibition, % at 20 µM; S. cerevisiae tim10-1 ts strain growth, BacTiter-Glo, 24 h;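 active = inhibition of at least 40%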;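 also: mutant grown at 25 °C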
TIM10 inh: inhibits growth of TIM10 yeast strain; S. cerevisiae TIM10 strain growth, BacTiter-Glo luminescence, 24 h; inhibition, % at 10 µM; actives 1.4% (n = 330,000);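 active = inhibition of 40% or more at the single tested concentration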;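 also: wild-type TIM10 isogenic control strain grown at permissive 25 °C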
tim10-1 confirm: tim10-1 yeast growth inhibition, confirmed. inhibition, % at 20 µM. actives 56% (n = 7,400). shares compounds with tim10-1 inh. AID 463213. S. cerevisiae tim10-1 ts strain growth, BacTiter-Glo, 24 h;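 active = inhibition of yeast growth at or above a set limit in either of two repeat tests at 20 µM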;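 also: tim10-1 mutant grown at permissive 25 °C to find synthetic lethal compounds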
Of the large screens only hits and unclear results are named; the others gave an inactive call (follow-up assays come after a bar, where shown). In the library only some 4.6% were active in any assay of this set; here they are far more common.

C/C(=N\O)c1ccc2c3ccccc3n(C)c2c1	tim10-1 inh 44 (no result: PfHsp90 yeast 2) | tim10-1 confirm inactive
Cc1cc(C)c(N=Cc2c(O)n(-c3nccs3)c(=O)c3ccccc23)c(C)c1	tim10-1 inh 40.8 | tim10-1 confirm 32.2
C/C(=N\NC(=O)c1ccc([N+](=O)[O-])cc1Cl)c1ccccc1	none
CCOC1(OCC)C(c2ccc(Cl)cc2)C(C#N)(C#N)C1(OCC)OCC (configuration not stated)	tim10-1 inh 47 | tim10-1 confirm inactive
O=C(NCc1cccs1)c1cccnc1Cl	none
O=C(NCc1ccccc1CN1CCCC1)c1cc2ccccc2o1	none (no result: NALP3 yeast inh, tim23-1 inh, SKKanGAS inh, tim10-1 inh, TIM10 inh)
CN(C)CCCN(C(=O)c1cc2cc([N+](=O)[O-])ccc2s1)c1nc2cc3c(cc2s1)OCCO3	tim10-1 inh 79 | tim10-1 confirm 27
CCOC(=O)c1ccc(N2C(=O)C3C(C2=O)C(C(=O)c2ccc(Cl)cc2)N2CCCC32)cc1 (configuration not stated)	tim10-1 inh 42 | tim10-1 confirm 29
OCC1(Cc2ccccc2)CCN(Cc2cnc(-c3cccc4ccccc34)nc2)CC1	none
Cc1ccc(C)c(C(=O)OCC(=O)N(C)c2ccccc2)c1	tim10-1 inh 56 | tim10-1 confirm 44
CC[N+]1(C)CC2CCC(C)(C1)C2(C)C (configuration not stated)	none (no result: NALP3 yeast inh, tim23-1 inh, SKKanGAS inh, tim10-1 inh, TIM10 inh)
O=C(CC1SC(N2CCOCC2)=NC1=O)Nc1cc([N+](=O)[O-])ccc1Cl (configuration not stated)	none
Cc1ccc(NC(=S)NNC(=O)CSc2nnc(-c3ccc(Cl)cc3)n2C2CCCCC2)cc1	tim10-1 inh 42.5 | tim10-1 confirm 35.1
Cc1cccc(NC(=O)CC2SC(=O)N(c3ccccc3)C2=O)c1 (configuration not stated)	tim10-1 inh 43 | tim10-1 confirm 37
Clc1ccc(-c2nc3cnccn3c2Nc2ccc3c(c2)OCO3)cc1	tim10-1 inh 45 | tim10-1 confirm 35
COc1ccc(-c2oc(=O)c3cc(OC)c(OC)cc3c2C#CCCO)cc1	none (no result: SKKanGAS inh)
COc1ccc(Nc2nc(Nc3ccc(OC)cc3)nc(SC3=NCCS3)n2)cc1	none | tim10-1 confirm inactive
Cc1ccccc1NC(=O)c1ccc(F)c(S(=O)(=O)N2CCN(c3ccccn3)CC2)c1	tim10-1 inh 41.4 | tim10-1 confirm 38.6
Cn1c(=O)oc2cc(S(=O)(=O)N3CCN(c4ccccc4F)CC3)ccc21	none
CCOc1cc(C(=O)NC(=S)Nc2cccnc2)cc(OCC)c1OCC	tim10-1 inh 43 | tim10-1 confirm inactive
COc1ccc2c(c1OC)C(=O)N1C2SC(C)(C)[C@H]1C(=O)NC(C)C (some centres not stated)	none
CCCCCCCCS(=O)c1sc2nc3c(cc2c1N)CCCC3 (configuration not stated)	tim10-1 inh 42.1 (no result: PfHsp90 yeast 2) | tim10-1 confirm 49.5
CCOC(=O)c1sc(Nc2nc3c(F)cccc3s2)cc1C	none
Cc1ccc(Sc2ncnc3onc(C)c23)cc1	tim10-1 inh 41 (no result: PfHsp90 yeast 2) | tim10-1 confirm inactive
CCN(CC)CCn1c2ccccc2c2nc3ccc([N+](=O)[O-])cc3cc21	none
CCCCNC(=S)NCc1ccc2[nH]c3c(c2c1)CCCC3	tim10-1 inh 40 | tim10-1 confirm inactive
COc1ccc(N(C(=O)Cn2nnc(-c3ccc(C)o3)n2)C(C(=O)NC2CCCC2)c2ccncc2)cc1 (configuration not stated)	none
CC(=O)Nc1cccc(C(=O)NNC(=O)c2n[nH]c(=O)c3ccccc23)c1	none (no result: SKKanGAS inh)
CC1(C)CC2CC(C)(CN2S(=O)(=O)c2cccc(N)c2)C1 (configuration not stated)	tim10-1 inh 48 | tim10-1 confirm 39
O=[N+]([O-])c1cc2c(cc1Br)CCN2	none
O=C(N/N=C/c1ccc(OC(F)F)cc1)c1cccc(S(=O)(=O)N2CCOCC2)c1	none
CCCCn1c(SCC(=O)NC2CCS(=O)(=O)C2)nc2cc(S(N)(=O)=O)ccc21 (configuration not stated)	none (no result: PfHsp90 yeast 2)
C=CCN(C(=O)CCC(=O)Nc1cc(C)on1)C(C(=O)NC(C)(C)CC)c1cccc(OC)c1OC (configuration not stated)	none
O=C(Nc1ccon1)c1cc2c(s1)CCCCCC2	tim10-1 inh 52 | tim10-1 confirm 40
COc1ccc(NS(=O)(=O)c2cc(C(=O)N3CCN(C/C=C/c4ccccc4)CC3)ccc2C)cc1	none
CCc1nn(C(C)C(=O)NC2CCCCCC2)c(=O)c2cc3occc3n12 (configuration not stated)	tim10-1 inh 41 | tim10-1 confirm inactive
CC/C(=N\Nc1ccccc1[N+](=O)[O-])c1ccc(O)cc1	tim10-1 inh 56.8 | tim10-1 confirm 39.4
COC(=O)/C=C/c1c(C)nc(NCc2ccccc2)nc1Cl	none
CC(C)C(=O)NC(=S)N(Cc1ccccc1)Cc1ccccc1	tim10-1 inh 41.3 | tim10-1 confirm inactive
CC(C)(C)c1cc(CCC(=O)NNC(=S)NC(=O)c2ccccc2)cc(C(C)(C)C)c1O	SKKanGAS inh 97.1, tim10-1 inh 45.9 | tim10-1 confirm 30.6
C/C(=N/NS(=O)(=O)c1ccccc1)c1ccc(Cl)cc1	none | tim10-1 confirm inactive
C/C(=N\Nc1nc(C)cc(-c2ccccc2)n1)c1cccc(N)c1	none
COc1cc(-c2nc(-c3cccc(C(F)(F)F)c3)no2)cc(OC)c1OC	tim10-1 inh 41 | tim10-1 confirm 31
COc1ccc(C2/C=C\CN(C(=O)Nc3ccccc3)CC(=O)N2Cc2ccc(F)cc2)cc1 (configuration not stated)	none (no result: PfHsp90 yeast 2)
CCc1ccc(C(=O)c2oc3nc(C)cc(C)c3c2N)cc1	tim10-1 inh 44.5 | tim10-1 confirm 32.8
C=CCn1c(Cc2cccs2)nnc1SCC(=O)c1cccc(Br)c1	tim10-1 inh 41 | tim10-1 confirm inactive
O=C(O)CCC(=O)Nc1cccc2cccnc12	tim10-1 inh 72.4 | tim10-1 confirm inactive
COC(=O)c1ccc(CNC(=O)COC(=O)/C=C/c2cc(OC)c(OC)c(OC)c2)cc1	none (no result: PfHsp90 yeast 2, SKKanGAS inh)
Cc1cc(C#N)c2ccccc2n1	none
COc1ccc(/C=C/C(=O)c2ccccc2)cc1Cn1nnc2ccccc21	tim10-1 inh 59 | tim10-1 confirm 45
COCCNC(=S)N/N=C(\C)c1cccc(C(F)(F)F)c1	tim10-1 inh 45 | tim10-1 confirm inactive
CCOC(=O)c1c(CSc2ccc(C)cc2)oc2ccc(O)cc12	none | tim10-1 confirm inactive
COc1ccc(Nc2cc(C)nc(N3CCN(C(=O)c4ccc5c(c4)OCO5)CC3)n2)cc1	none
O=c1c2ccccc2oc2cc(Br)ccc12	none (no result: NALP3 yeast inh, tim23-1 inh, SKKanGAS inh, tim10-1 inh, TIM10 inh)
O=C(OCc1nc2ccccc2s1)C1CCN(S(=O)(=O)c2cccs2)CC1	tim10-1 inh 48.1 | tim10-1 confirm inactive

Screening results (PubChem)
